Reference: a collection of fitness landscapes (doi:10.1016/j.celrep.2020.107928)
Over roughly 81,000 sequences, “one-hybrid fitness for binding NBS DNA” has its median near -0.1; the highest 2% begin near 0.36. Only a selection was taken, and the highest values are over-represented in it overall.

B1: Caulobacter ParB omega fusion; a variant is named by its letters at X, in order, B8GW30 (parent)
chain: MESVVVGEPGMSEGRRGLGRGLSALLGEVDAAPAQAPGEQLGGSREAPIEILQRNPDQPRRTFREEDLEDLSNSIREKGVLQPILVRPSPDTAGEYQIVAGERAWRAAQRAGLKTVPIMVRELDDLAVLEIGIIENVQRADLNVLEEALSYKVLMEKFERTQENIAQTIGKSXSHVANXMRLLXLPDEVQSYLVSGELTAXHARAIAAAADPVALAKQIIEGGLSVRETEALARKAPNLSAGKSKGGRPPRVKDTDTQALESDLSSVLGLDVSIDHRGSTGTLTITYATLEQLDDLCNRLTRGI

Variants of: B1
Experiment: one-hybrid fitness for binding NBS DNA (the Noc-binding site; scaled: cognate 1, non-cognate 0); higher = stronger binding
Settings: with NBS DNA site
Procedure, shortened: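 Caulobacter ParB libraries with four specificity codons randomised were screened by bacterial one-hybrid selection in the E. coli USO strain, using a HIS3 reporter whose site lies 19 bp from the promoter. Selection ran for 48 hours at 37°C on M9 lacking histidine, with 0.1 mM IPTG and 5 mM 3-AT. Plasmids were Illumina-sequenced before and after selection, three replicate libraries were pooled, and variants with under 10 reads were dropped. Fitness is the log change in each variant's read ratio to wild type, rescaled against the cognate and non-cognate sites.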

| Variant | one-hybrid fitness for binding NBS DNA |
| --- | --- |
| TSRY | ≤ 0.2 |
| RQHL | ≤ 0.2 |
| HCVL | ≤ 0.2 |
| SCSP | ≤ 0.2 |
| SVIR | ≤ 0.2 |
| DSRA | ≤ 0.2 |
| DIFG | ≤ 0.2 |
| WLHF | ≤ 0.2 |
| EQLL | ≤ 0.2 |
| LLDV | ≤ 0.2 |
| GYFR | ≤ 0.2 |
| QKDT | 0.401 |
| QKNT | 0.639 |
| QKNN | 0.203 |
| QKND | ≤ 0.2 |
| GYDR | ≤ 0.2 |
| FATT | ≤ 0.2 |
| GEDG | ≤ 0.2 |
| RHGT | 0.344 |
| RAGT | 0.443 |
| RPGT | ≤ 0.2 |
| RAGF | ≤ 0.2 |
| RNGT | ≤ 0.2 |
| RIGT | 0.403 |

| Variant | one-hybrid fitness for binding NBS DNA |
| --- | --- |
| RSGT | 0.425 |
| RIGQ | ≤ 0.2 |
| RCGT | 0.462 |
| RFGT | ≤ 0.2 |
| RAGG | ≤ 0.2 |
| CETT | ≤ 0.2 |
| LWGM | ≤ 0.2 |
| HAAD | ≤ 0.2 |
| HAFN | ≤ 0.2 |
| VLQG | ≤ 0.2 |
| QGVT | ≤ 0.2 |
| QKKT | 0.774 |
| QKVG | ≤ 0.2 |
| QKVT | 0.44 |
| QPVT | 0.269 |
| DKKT | ≤ 0.2 |
| QCVT | 0.428 |
| CKVS | ≤ 0.2 |
| ENAK | ≤ 0.2 |
| LWKN | ≤ 0.2 |
| VVCT | ≤ 0.2 |
| GSCC | ≤ 0.2 |
| HRFR | ≤ 0.2 |
| RRDS | 0.58 |

| Variant | one-hybrid fitness for binding NBS DNA |
| --- | --- |
| RRNF | 0.281 |
| RRDP | ≤ 0.2 |
| RRDD | ≤ 0.2 |
| RRNS | 0.678 |
| RRNC | 0.343 |
| ADSL | ≤ 0.2 |
| MLMV | ≤ 0.2 |
| CATV | ≤ 0.2 |
| SVNP | ≤ 0.2 |
| VMPY | ≤ 0.2 |
| MHHD | ≤ 0.2 |
| QRLP | ≤ 0.2 |
| QRLS | 0.603 |
| QRLN | 0.308 |
| QCLH | ≤ 0.2 |
| QRLH | 0.453 |
| QRLD | ≤ 0.2 |
| LGRE | ≤ 0.2 |
| ACPI | ≤ 0.2 |
| REGM | ≤ 0.2 |
| TASA | ≤ 0.2 |
| RQNR | 0.559 |
| RQSR | 0.474 |
| RQWR | 0.244 |

| Variant | one-hybrid fitness for binding NBS DNA |
| --- | --- |
| RQDR | ≤ 0.2 |
| RQSD | ≤ 0.2 |
| RQQP | ≤ 0.2 |
| RQQD | ≤ 0.2 |
| RQND | ≤ 0.2 |
| RQSH | ≤ 0.2 |
| RQQS | 0.429 |
| RQPR | ≤ 0.2 |
| RQRR | 0.717 |
| ARKV | ≤ 0.2 |
| NQVL | ≤ 0.2 |
| FWRE | ≤ 0.2 |
| DFAH | ≤ 0.2 |
| PFPI | ≤ 0.2 |
| KFHC | ≤ 0.2 |
| LPAH | ≤ 0.2 |
| KTKA | ≤ 0.2 |
| EELL | ≤ 0.2 |
| PSMT | ≤ 0.2 |
| RQGN | ≤ 0.2 |
| RQHR | 0.476 |
| RQGP | ≤ 0.2 |
| RQHD | ≤ 0.2 |
| RQQT | 0.441 |

| Variant | one-hybrid fitness for binding NBS DNA |
| --- | --- |
| RQIR | ≤ 0.2 |
| RQHH | ≤ 0.2 |
| RQYR | 0.368 |
| RQQK | ≤ 0.2 |
| RQQG | ≤ 0.2 |
| RQLR | 0.359 |
| RQGS | 0.408 |
| CNHR | ≤ 0.2 |
| SRDF | ≤ 0.2 |
| GICT | ≤ 0.2 |
| HHHV | ≤ 0.2 |
| ISLV | ≤ 0.2 |
| PQPQ | ≤ 0.2 |
| SHQT | ≤ 0.2 |
| RQQH | ≤ 0.2 |
| RQGH | ≤ 0.2 |
| RQQN | ≤ 0.2 |
| RQVR | 0.258 |
| RQFR | 0.262 |
| RQGD | ≤ 0.2 |
| RQAR | 0.427 |
| RQKG | ≤ 0.2 |
| RQAP | ≤ 0.2 |
| RQKR | 0.752 |

| Variant | one-hybrid fitness for binding NBS DNA |
| --- | --- |
| RQGR | 0.447 |
| RQQR | 0.475 |
| IAMG | ≤ 0.2 |
| HHPA | ≤ 0.2 |
| HPHL | ≤ 0.2 |
| TLMC | ≤ 0.2 |
| PVFR | ≤ 0.2 |
| FHGR | ≤ 0.2 |
| QHHG | ≤ 0.2 |
| RYFG | ≤ 0.2 |
| RQRS | 0.6 |
| RQHN | ≤ 0.2 |
| RQHP | ≤ 0.2 |
| RQRN | 0.221 |
| RQCS | 0.278 |
| RQCR | 0.394 |
| RQHS | 0.468 |
| RQYS | 0.322 |
| RQCN | ≤ 0.2 |
| TYVN | ≤ 0.2 |
| IGSF | ≤ 0.2 |
| FTRC | ≤ 0.2 |
| PRTW | ≤ 0.2 |
| QTHH | 0.44 |

| Variant | one-hybrid fitness for binding NBS DNA |
| --- | --- |
| QTHN | 0.297 |
| QTHD | ≤ 0.2 |
| QTHY | 0.384 |
| QTHF | ≤ 0.2 |
| QSHY | 0.201 |
| QTHP | ≤ 0.2 |
| QTHS | 0.585 |
| YMSF | ≤ 0.2 |
| HSWC | ≤ 0.2 |
| ATGK | ≤ 0.2 |
| YNLW | ≤ 0.2 |
| DVCT | ≤ 0.2 |
| DEDT | ≤ 0.2 |
| PSQV | ≤ 0.2 |
| DYHC | ≤ 0.2 |
| RKWK | ≤ 0.2 |
| AQNL | ≤ 0.2 |
| RRHS | 0.681 |
| RRHK | 0.267 |
| RRHN | 0.331 |
| RRHD | ≤ 0.2 |
| RRHH | 0.525 |
| RRHP | ≤ 0.2 |
| VSMF | ≤ 0.2 |

| Variant | one-hybrid fitness for binding NBS DNA |
| --- | --- |
| PDIW | ≤ 0.2 |
| QHCA | ≤ 0.2 |
| QSMA | ≤ 0.2 |
| QSWA | ≤ 0.2 |
| QCMA | 0.303 |
| QRWA | 0.432 |
| QACA | ≤ 0.2 |
| QIWA | ≤ 0.2 |
| QRMA | 0.549 |
| QSTA | 0.219 |
| QRTA | 0.6 |
| QITA | ≤ 0.2 |
| QRCA | 0.609 |
| FHAS | ≤ 0.2 |
| ENIG | ≤ 0.2 |
| LRKN | ≤ 0.2 |
| PCWT | ≤ 0.2 |
| DRRA | ≤ 0.2 |
| QRRA | 0.674 |
| QRIA | 0.436 |
| QWRA | ≤ 0.2 |
| QSLA | ≤ 0.2 |
| QCLA | 0.304 |
| QRSA | 0.566 |

| Variant | one-hybrid fitness for binding NBS DNA |
| --- | --- |
| QRLA | 0.547 |
| QCIA | 0.25 |
| QRPA | 0.207 |
| QPSA | ≤ 0.2 |
| QSSA | ≤ 0.2 |
| TTVS | ≤ 0.2 |
| YHRS | ≤ 0.2 |
| YKRY | ≤ 0.2 |
| IDDD | ≤ 0.2 |
| SRTS | ≤ 0.2 |
| TNTI | ≤ 0.2 |
| CWVC | ≤ 0.2 |
| RTKL | ≤ 0.2 |
| CLGT | ≤ 0.2 |
| QRYA | 0.588 |
| QPYA | ≤ 0.2 |
| QREA | 0.288 |
| RATL | ≤ 0.2 |
| AQRI | ≤ 0.2 |
| VVMC | ≤ 0.2 |
| QRWK | 0.239 |
| QCSK | ≤ 0.2 |
| QSSK | ≤ 0.2 |
| QRHK | 0.432 |

| Variant | one-hybrid fitness for binding NBS DNA |
| --- | --- |
| QSHK | ≤ 0.2 |
| QRPK | ≤ 0.2 |
| QRCK | 0.388 |
| QCCK | ≤ 0.2 |
| QRRK | 0.747 |
| QSCK | ≤ 0.2 |
| QCHK | ≤ 0.2 |
| QRSK | 0.396 |
| YTTG | ≤ 0.2 |
| PILC | ≤ 0.2 |
| GPWT | ≤ 0.2 |
| TTST | ≤ 0.2 |
| PSAI | ≤ 0.2 |
| LWNA | ≤ 0.2 |
| HNMG | 0.257 |
| QRGK | 0.445 |
| QCAK | ≤ 0.2 |
| QRIK | 0.213 |
| QRDK | ≤ 0.2 |
| QSGK | ≤ 0.2 |
| QCNK | ≤ 0.2 |
| QRFK | 0.295 |
| QREK | ≤ 0.2 |
| QCGK | ≤ 0.2 |

| Variant | one-hybrid fitness for binding NBS DNA |
| --- | --- |
| QRAK | 0.373 |
| QRYK | 0.381 |
| QRNK | 0.488 |
| TYVS | ≤ 0.2 |
| MKIS | ≤ 0.2 |
| KICD | ≤ 0.2 |
| FCSG | ≤ 0.2 |
| FRQA | ≤ 0.2 |
| QRQK | 0.365 |
| QSQK | ≤ 0.2 |
| QCQK | ≤ 0.2 |
| GPRT | 0.369 |
| QCRT | 0.857 |
| GCRT | ≤ 0.2 |
| QNYT | ≤ 0.2 |
| QSRT | 0.723 |
| QPRT | ≤ 0.2 |
| QCYT | 0.503 |
| QNRT | 0.292 |
| QPYT | ≤ 0.2 |
| QSYT | 0.347 |
| GPYT | ≤ 0.2 |
| VDRR | ≤ 0.2 |
| QPAL | ≤ 0.2 |

| Variant | one-hybrid fitness for binding NBS DNA |
| --- | --- |
| PSKA | ≤ 0.2 |
| SGLS | ≤ 0.2 |
| RPAY | ≤ 0.2 |
| SNWT | ≤ 0.2 |
| PAIL | ≤ 0.2 |
| HYHS | ≤ 0.2 |
| FRPV | ≤ 0.2 |
| PPFR | ≤ 0.2 |
| QAYT | 0.322 |
| QLLT | 0.33 |
| QLYT | 0.355 |
| QHYT | 0.359 |
| QALT | 0.352 |
| QLRT | 0.668 |
| QHLT | 0.337 |
| QIRT | 0.608 |
| QHRT | 0.681 |
| QART | 0.716 |
| QIPT | ≤ 0.2 |
| QIYT | 0.335 |
| ALLT | ≤ 0.2 |
| QWRW | ≤ 0.2 |
| HELN | ≤ 0.2 |
| VNET | ≤ 0.2 |

| Variant | one-hybrid fitness for binding NBS DNA |
| --- | --- |
| TDND | ≤ 0.2 |
| QYNF | ≤ 0.2 |
| HKPS | ≤ 0.2 |
| SLTE | ≤ 0.2 |
| AVAW | ≤ 0.2 |
| QTVR | 0.558 |
| QTKR | 1.15 |
| DTKR | 0.321 |
| NTKR | 0.255 |
| VQPA | ≤ 0.2 |
| YAHE | ≤ 0.2 |
| QHRS | 0.627 |
| QHRP | 0.201 |
| QHRD | 0.234 |
| QHRH | 0.494 |
| QHYH | ≤ 0.2 |
| QHYS | 0.324 |
| SNPD | ≤ 0.2 |
